Activity calls are given as the source filed them. How the source made its calls: active means hit-call score of the fitted dose curve at least 0.9, where 1 is the maximum; inactive means score below 0.9.
Columns and labels:
[1] = molecular target: CCAAT/enhancer-binding protein beta (Homo sapiens) (UniProt P17676); test: ATG_C_EBP_CIS: Attagene CIS-FACTORIAL HepG2 Assay for human CCAAT/Enhancer Binding Protein (C/EBP) beta (AID 2282927); settings: HepG2 Attagene cis-factorial transcription factor reporter; actives raise or lower the signal
Chain of CCAAT/enhancer-binding protein beta (Homo sapiens) (P17676 whole entry, looked up): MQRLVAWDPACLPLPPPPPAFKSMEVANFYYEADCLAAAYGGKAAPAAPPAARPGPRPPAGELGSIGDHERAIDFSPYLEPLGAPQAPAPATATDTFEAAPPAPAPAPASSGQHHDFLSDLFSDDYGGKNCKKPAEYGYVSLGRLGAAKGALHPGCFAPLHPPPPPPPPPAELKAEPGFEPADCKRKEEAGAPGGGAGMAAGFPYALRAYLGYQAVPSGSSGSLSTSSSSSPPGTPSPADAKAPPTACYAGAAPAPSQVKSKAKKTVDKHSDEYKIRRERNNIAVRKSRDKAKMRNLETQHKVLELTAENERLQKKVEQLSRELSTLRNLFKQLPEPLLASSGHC
Summary of the method: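 HepG2, transient MRTU transfection, 24 h treatment. RT-PCR plus CE fluorescence; DMSO negative control, bidirectional fit.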

[2] = ATG_CMV_CIS: Attagene CIS-FACTORIAL HepG2 Assay for human CMV (Internal Marker) (AID 2282928); settings: HepG2 CMV promoter reporter, transcription factor profiling; actives raise or lower the signal;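 further: endpoint acts as a background internal control marker rather than a target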
Summary of the method: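 After transient transfection of HepG2 with reporter transcription units driven by cis-regulatory promoters, cells receive test chemical for 24 h. Labeled reporter amplicons, digested with HpaI, are sized and quantified by capillary electrophoresis against DMSO.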

[3] = ATG_AP_1_CIS: Attagene CIS-FACTORIAL HepG2 Assay for human Activator Protein 1 (AP-1) (AID 2282931); settings: HepG2 Attagene cis-factorial AP-1 reporter mRNA; actives raise or lower the signal
Summary of the method: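 Endogenous transcription-factor activity in human HepG2 liver cells is read through a cis-promoter reporter transcript, sampled 24 h after dosing. Detection uses RT-PCR with capillary electrophoresis; values come from bidirectional fitting relative to DMSO.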

[4] = ATG_AP_2_CIS: Attagene CIS-FACTORIAL HepG2 Assay for human Activator Protein 2 (AP-2) (AID 2282932); settings: HepG2 AP-2 cis-reporter, Attagene transcription factor profiling; actives raise or lower the signal
Summary of the method: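 Multiplexed mRNA reporter assay in HepG2: cis-regulated units report endogenous factor activity after 24 h treatment. Fluorescence from capillary electrophoresis of RT-PCR products gives the signal, with DMSO as baseline.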

[5] = ATG_BRE_CIS: Attagene CIS-FACTORIAL HepG2 Assay for human Bone Morphogenetic Protein (BMP) Response Element (BRE) (AID 2282933); settings: HepG2 BMP response element reporter, Attagene transcription factor profiling; actives raise or lower the signal
Summary of the method: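 Transient MRTU transfection of human HepG2 liver cells; 24 h compound treatment; total RNA isolated, reverse-transcribed, PCR-amplified, 6-FAM labelled, HpaI-cut, capillary electrophoresis. DMSO = negative control/baseline, bidirectional fit.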

[6] = ATG_E_Box_CIS: Attagene CIS-FACTORIAL HepG2 Assay for human Enhancer Box (E-box) (AID 2282936); settings: HepG2 E-box cis-reporter transcription, actives raise or lower the signal
Summary of the method: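 First, HepG2 cells receive multiple cis-regulated reporter constructs by transient transfection. Next, chemicals are applied for 24 h. Finally, reporter mRNA is quantified via RT-PCR and capillary electrophoresis, with DMSO as baseline.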

[7] = ATG_M_61_CIS: Attagene CIS-FACTORIAL HepG2 Assay for M61 Transcription Factor (Internal Marker) (AID 2282937); settings: HepG2 Attagene CIS-FACTORIAL M61 internal marker reporter; actives raise or lower the signal
Summary of the method: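 Cells were transfected with reporter units under cis-regulatory promoters, treated with chemicals for 24 h, then lysed for RNA. Reporter transcripts were quantified by RT-PCR and capillary electrophoresis, and activity was fitted bidirectionally against DMSO.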

[8] = ATG_EGR_CIS: Attagene CIS-FACTORIAL HepG2 Assay for human Early Growth Response 1 (EGR1) (AID 2282938); settings: HepG2 Attagene CIS-FACTORIAL EGR reporter mRNA; actives raise or lower the signal
Summary of the method: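 Endogenous TF activity in HepG2 liver cells was gauged through cis-promoter reporter constructs transiently transfected. After 24 h dosing, reporter mRNA was quantified by RT-PCR and capillary electrophoresis, and curves fitted in both directions versus DMSO.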

[9] = ATG_Ets_CIS: Attagene CIS-FACTORIAL HepG2 Assay for human Erythroblast Transformation Specific (ETS) (AID 2282941); settings: HepG2 ETS cis-reporter transcription, actives raise or lower the signal
Summary of the method: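 Human HepG2 hepatoma cells were transiently transfected with promoter-driven reporter constructs and treated for 24 hours. Reporter transcripts were quantified by RT-PCR with fluorescent primer extension; bidirectional curve fitting used DMSO as reference.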

[10] = molecular target: Hepatocyte nuclear factor 3-beta (Homo sapiens) (UniProt Q9Y261); test: ATG_FoxA2_CIS: Attagene CIS-FACTORIAL HepG2 Assay for human Forkhead box A2 (FOXA2) (AID 2282942); settings: HepG2 cis-reporter transcription factor activity, 24 h; actives raise or lower the signal
Chain of Hepatocyte nuclear factor 3-beta (Homo sapiens) (Q9Y261 whole entry, looked up): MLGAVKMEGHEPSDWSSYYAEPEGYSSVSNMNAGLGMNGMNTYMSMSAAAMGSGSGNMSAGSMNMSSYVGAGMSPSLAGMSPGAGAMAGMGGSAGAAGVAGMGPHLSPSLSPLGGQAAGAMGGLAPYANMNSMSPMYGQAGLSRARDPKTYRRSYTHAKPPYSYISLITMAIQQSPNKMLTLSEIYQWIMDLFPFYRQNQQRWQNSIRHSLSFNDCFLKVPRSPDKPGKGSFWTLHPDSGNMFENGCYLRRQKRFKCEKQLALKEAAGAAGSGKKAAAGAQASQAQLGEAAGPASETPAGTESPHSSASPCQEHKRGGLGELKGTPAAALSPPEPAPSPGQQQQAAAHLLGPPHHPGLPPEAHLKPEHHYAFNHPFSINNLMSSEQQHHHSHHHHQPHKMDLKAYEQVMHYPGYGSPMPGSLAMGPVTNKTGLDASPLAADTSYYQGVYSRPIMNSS
Summary of the method: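 Endogenous transcription factor activity was read in HepG2 cells carrying transiently transfected cis-promoter reporter units. After 24 h dosing, reporter mRNA was quantified by RT-PCR and capillary electrophoresis, and values fitted bidirectionally versus DMSO.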

[11] = ATG_FoxO_CIS: Attagene CIS-FACTORIAL HepG2 Assay for human Forkhead box O (FoxO) (AID 2282943); settings: HepG2 Attagene cis-reporter, FoxO element, mRNA; actives raise or lower the signal
Summary of the method: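 Transfected HepG2 reporter cells exposed to test chemical for 24 h; reporter RNA measured by reverse transcription, PCR and fluorescent capillary electrophoresis; curves fitted for increases and decreases against DMSO.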

[12] = ATG_GATA_CIS: Attagene CIS-FACTORIAL HepG2 Assay for human GATA Binding Protein (AID 2282944); settings: HepG2 GATA cis-element reporter, Attagene multiplex mRNA; actives raise or lower the signal
Summary of the method: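 Transient MRTU transfection, HepG2, 24 h compound exposure. Total RNA → oligo(dT) RT → PCR → 6-FAM primer extension → HpaI cut → CE. Bidirectional fit vs DMSO.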

[13] = ATG_ISRE_CIS: Attagene CIS-FACTORIAL HepG2 Assay for human Interferon Regulatory Factor 1 (IRF1) binding to an Interferon-Stimulated Response Element (ISRE) (AID 2282948); settings: HepG2 ISRE cis-reporter (Attagene), mRNA transcription readout; actives raise or lower the signal
Summary of the method: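 Cell-based cis-reporter assay; HepG2; 24 h exposure; reporter mRNA by RT-PCR plus capillary electrophoresis fluorescence; activity in either direction scored relative to DMSO.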

[14] = ATG_M_32_CIS: Attagene CIS-FACTORIAL HepG2 Assay for M32 Transcription Factor (Internal Marker) (AID 2282949); settings: HepG2 Attagene cis-factorial M32 reporter, mRNA; actives raise or lower the signal;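 further: background control marker of the multiplexed CIS panel rather than a real target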
Summary of the method: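 Internal background marker read-out: RT-PCR/capillary electrophoresis fluorescence of reporter transcripts from transiently transfected HepG2 cells after 24 h chemical exposure. Activity fitted bidirectionally relative to DMSO negative control.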

[15] = ATG_M_06_CIS: Attagene CIS-FACTORIAL HepG2 Assay for M06 Transcription Factor (Internal Marker) (AID 2282950); settings: HepG2 Attagene CIS-FACTORIAL M06 internal marker reporter; actives raise or lower the signal
Summary of the method: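 Read-out is fluorescence of labelled reporter cDNA fragments resolved by capillary electrophoresis after RT-PCR. Cells: HepG2 carrying transfected cis-promoter reporter units, treated 24 h. Gain or loss of signal fitted relative to DMSO.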

[16] = molecular target: Hepatocyte nuclear factor 6 (Homo sapiens) (UniProt Q9UBC0); test: ATG_HNF6_CIS: Attagene CIS-FACTORIAL HepG2 Assay for human Hepatocyte Nuclear Factor 6 (HNF6) (AID 2282952); settings: HepG2 Attagene cis-factorial HNF6 reporter transcription; actives raise or lower the signal
Chain of Hepatocyte nuclear factor 6 (Homo sapiens) (Q9UBC0 whole entry, looked up): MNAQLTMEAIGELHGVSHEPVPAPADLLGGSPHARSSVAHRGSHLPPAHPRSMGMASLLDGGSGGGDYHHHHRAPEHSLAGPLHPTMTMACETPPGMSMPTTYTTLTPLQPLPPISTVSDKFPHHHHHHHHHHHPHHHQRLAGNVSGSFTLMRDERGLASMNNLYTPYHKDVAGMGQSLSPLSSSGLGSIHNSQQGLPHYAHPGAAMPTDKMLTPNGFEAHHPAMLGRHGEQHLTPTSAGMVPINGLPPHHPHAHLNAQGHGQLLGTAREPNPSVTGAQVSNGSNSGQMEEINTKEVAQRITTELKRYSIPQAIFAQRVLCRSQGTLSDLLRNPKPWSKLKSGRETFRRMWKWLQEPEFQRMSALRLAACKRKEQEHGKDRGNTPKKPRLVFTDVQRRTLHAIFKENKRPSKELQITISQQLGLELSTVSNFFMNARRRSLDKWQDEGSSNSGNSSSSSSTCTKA
Summary of the method: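 Multiplexed mRNA reporter assay in transfected HepG2; 24 h dosing; RT-PCR plus capillary electrophoresis fluorescence; DMSO-referenced bidirectional curve fitting.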

[17] = ATG_MRE_CIS: Attagene CIS-FACTORIAL HepG2 Assay for human Metal Responsive Element (MRE) (AID 2282954); settings: HepG2 MRE cis-reporter transcription, Attagene multiplex; actives raise or lower the signal
Summary of the method: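 Fluorescent reporter fragments separated by capillary electrophoresis give mRNA induction for the MRE unit after 24 h treatment of transfected HepG2 cells. Endogenous transcription-factor activity is read; DMSO serves as negative control and baseline.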

[18] = ATG_Sox_CIS: Attagene CIS-FACTORIAL HepG2 Assay for human SRY-box transcription factor (SOX) (AID 2282960); settings: HepG2 Attagene cis-factorial SOX reporter, mRNA; actives raise or lower the signal
Summary of the method: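 Transient MRTU transfection of HepG2; 24 h compound incubation; TriZol RNA, oligo(dT) RT, PCR, 6-FAM primer extension, HpaI cut, CE. Bidirectional fit, DMSO = baseline.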

[19] = molecular target: Transcription factor Sp1 (Homo sapiens) (UniProt P08047); test: ATG_Sp1_CIS: Attagene CIS-FACTORIAL HepG2 Assay for human Specificity Protein 1 (Sp1) (AID 2282961); settings: HepG2 Sp1 cis-reporter transcription, actives raise or lower the signal
Chain of Transcription factor Sp1 (Homo sapiens) (P08047 whole entry, looked up): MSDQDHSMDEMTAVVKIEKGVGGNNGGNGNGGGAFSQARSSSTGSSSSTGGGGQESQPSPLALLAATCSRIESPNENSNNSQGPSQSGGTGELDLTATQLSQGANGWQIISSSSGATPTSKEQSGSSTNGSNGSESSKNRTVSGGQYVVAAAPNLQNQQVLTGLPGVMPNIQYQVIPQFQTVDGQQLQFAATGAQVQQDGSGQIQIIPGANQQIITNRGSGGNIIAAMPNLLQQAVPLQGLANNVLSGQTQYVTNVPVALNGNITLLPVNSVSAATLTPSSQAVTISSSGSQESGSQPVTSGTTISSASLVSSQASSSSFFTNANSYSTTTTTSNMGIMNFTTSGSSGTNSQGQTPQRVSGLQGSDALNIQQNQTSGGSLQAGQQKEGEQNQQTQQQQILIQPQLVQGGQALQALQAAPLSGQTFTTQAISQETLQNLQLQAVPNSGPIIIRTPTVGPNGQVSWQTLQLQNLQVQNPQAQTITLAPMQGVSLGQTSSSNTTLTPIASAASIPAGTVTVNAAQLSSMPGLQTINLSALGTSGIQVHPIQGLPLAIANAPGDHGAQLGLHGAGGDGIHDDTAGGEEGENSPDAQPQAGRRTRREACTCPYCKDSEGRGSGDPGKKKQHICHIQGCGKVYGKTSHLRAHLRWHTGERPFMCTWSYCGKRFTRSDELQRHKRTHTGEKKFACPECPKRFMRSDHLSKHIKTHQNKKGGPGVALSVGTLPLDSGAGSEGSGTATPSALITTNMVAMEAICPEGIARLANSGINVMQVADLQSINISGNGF
Summary of the method: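 Endogenous Sp1 activity was gauged in human liver HepG2 cells bearing transfected reporter units under a cis-regulating promoter. After 24 h dosing, reporter mRNA was quantified by RT-PCR with capillary electrophoresis, and activity fitted bidirectionally versus DMSO.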

[20] = molecular target: Signal transducer and activator of transcription 3 (Homo sapiens) (UniProt P40763); test: ATG_STAT3_CIS: Attagene CIS-FACTORIAL HepG2 Assay for human Signal Transducer and Activator of Transcription 3 (STAT3) (AID 2282963); settings: HepG2, Attagene cis-factorial STAT3 reporter transcription; actives raise or lower the signal
Chain of Signal transducer and activator of transcription 3 (Homo sapiens) (P40763 whole entry, looked up): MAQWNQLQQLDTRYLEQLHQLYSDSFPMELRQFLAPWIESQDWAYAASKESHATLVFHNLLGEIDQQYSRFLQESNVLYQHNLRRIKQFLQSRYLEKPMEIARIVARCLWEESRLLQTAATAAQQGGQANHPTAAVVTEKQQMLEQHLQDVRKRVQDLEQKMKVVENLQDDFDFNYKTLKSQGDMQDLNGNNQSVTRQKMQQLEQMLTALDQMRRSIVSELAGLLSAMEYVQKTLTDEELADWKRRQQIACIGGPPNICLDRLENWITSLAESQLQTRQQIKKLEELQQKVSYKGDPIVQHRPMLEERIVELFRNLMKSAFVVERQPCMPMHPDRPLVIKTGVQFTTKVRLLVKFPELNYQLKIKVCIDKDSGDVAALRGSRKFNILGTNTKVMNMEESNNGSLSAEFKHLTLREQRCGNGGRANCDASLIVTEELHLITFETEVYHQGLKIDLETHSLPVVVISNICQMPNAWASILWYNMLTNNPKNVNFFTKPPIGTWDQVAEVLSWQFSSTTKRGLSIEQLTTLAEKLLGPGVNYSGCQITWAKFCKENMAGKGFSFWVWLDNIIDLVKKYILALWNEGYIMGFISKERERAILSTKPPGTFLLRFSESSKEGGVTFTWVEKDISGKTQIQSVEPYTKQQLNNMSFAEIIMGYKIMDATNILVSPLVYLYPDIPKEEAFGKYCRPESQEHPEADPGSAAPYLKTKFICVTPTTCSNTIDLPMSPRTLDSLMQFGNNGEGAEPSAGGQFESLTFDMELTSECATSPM
Summary of the method: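 Values derive from bidirectional fits relative to DMSO of reporter mRNA levels, measured by RT-PCR with capillary electrophoresis, in HepG2 cells carrying transiently transfected cis-regulated reporter units and exposed 24 h.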

Measured: AC50

CCCOC(=O)c1ccccc1C(=O)OCCC
inactive: all assays above

O=[N+]([O-])c1cc(C(F)(F)F)c(Cl)c([N+](=O)[O-])c1Cl
active: [2] 5.9 µM | [6] 5.43 µM | [8] 4.82 µM | [13] 5.65 µM | [17] 5.11 µM | [18] 5.81 µM | [19] 6.68 µM
inactive: all other assays above

Cc1ncc(C[n+]2csc(CCO)c2C)c(N)n1
inactive: all assays above

O=C=Nc1ccccc1
inactive: all assays above

CC(C)(C)C(=O)CCl
active: [6] 45.2 µM | [17] 77.1 µM
inactive: all other assays above

C=CC(=O)OCC(CC)CCCC (stereo not given)
inactive: all assays above

CN(C)C(=O)C(c1ccccc1)c1ccccc1
inactive: all assays above

— PubChem BioAssay (EPA / NIEHS)
